Data on 14 compounds can be found in PubChem BioAssay (NCI).

What all share (experiment): NCI-60 one-dose screen, 48 h (100 = growth as untreated, 0 = no growth, -100 = all killed)
Common to all, as to conditions: 10 µM

Experiment [1] has as its system T-47D breast.
The test system of experiment [2] is BT-549 breast.
The test system of experiment [3] is MDA-MB-435 melanoma.
The test system of experiment [4] is SW-620 colon.
The subject of experiment [5] is MCF7 breast.
Experiment [6] has as its system HCT-116 colon.
For experiment [7], the system named is HCC-2998 colon.
In experiment [8] the test system is KM12 colon.

About 83,000 compounds went through this panel and 20% of them were active in at least one assay; those are over-represented in the sample as a whole.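 How to read the values: 0–100, growth inhibition (40 = 60% inhibited); 0, no net growth; -100 to 0, cell death (-40 = 40% of starting cells died; -100 = all dead).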 A number with no mark means an inactive call. Active and inactive are the calls of the source. The calls were made as follows: active = growth percent below 10; inactive = the rest.

Turning to `O=C1c2ccccc2-c2c1c1cccnc1c(=O)n2C[C@H](O)CO`, the growth in experiment [1] is 59.6%; in experiment [2] it was 61.7%; in experiment [3] it was 87.5%; in experiment [4], 49.9%; in experiment [5] it was 25.5%; in experiment [6], 38.5%. The growth is 79.7% in experiment [7] and 62.1% in experiment [8].

Consider `C[C@H]1[C@H](OC(=O)CCC(=O)O)O[C@@H]2O[C@]3(C)CC[C@H]4[C@H](C)CC[C@@H]1[C@@]24OO3`, for which the growth in experiment [1] is 31.3%; in experiment [2], 37.9%; in experiment [3], 9.74% (active); in experiment [4] it was 30.6%; in experiment [5], 28.4%; in experiment [6] it was 14.1%. Further, the results for the growth in experiment [7] and in experiment [8] were 48.1% and 27.1%, respectively.

Take `CCOC(=O)CC(S(=O)(=O)c1ccccc1)S(=O)(=O)c1ccccc1`: the growth was 88.1% in experiment [1]; 110% in experiment [2]; 107% in experiment [3]; 8.23% (active) in experiment [4]; 101% in experiment [5]; 102% in experiment [6]. Also, the growth was 109% in experiment [7] and 97.1% in experiment [8].

For the compound `O=C1/C(=C/c2ccc3c(c2)OCO3)SC(=S)N1C1c2ccccc2Oc2ccccc21`, the growth in experiment [1] is 104%; in experiment [2], 91.1%; in experiment [3] it was 96.5%; in experiment [4] it was 103%; in experiment [5], 91.6%; in experiment [6], 92.9%. For the same compound, the growth is 80.1% in experiment [7] and 96.6% in experiment [8].

Take `COc1cc(-c2nn(-c3cccc(NC(=O)NCCNS(=O)(=O)c4ccc(Cl)cc4)c3)cc2-c2ccncc2)ccc1Cl`: the growth in experiment [1] is 23.8%; in experiment [2] it was -11.6% (active); in experiment [3] it was 2.25% (active); in experiment [4] it was 18.9%; in experiment [5], 4.85% (active); in experiment [6], 0.871% (active). For the same compound, the growth is -9.49% (active) in experiment [7] and 7.63% (active) in experiment [8].

For `c1ccc2c(c1)Cc1ccccc1N2CCN1CCCCC1`, the growth was 90.3% in experiment [1]; 86.3% in experiment [2]; 106% in experiment [3]; 89.1% in experiment [4]; 89.4% in experiment [5]; 56.8% in experiment [6]. Besides, the values for the growth in experiment [7] and in experiment [8] were 86% and 95.3%, respectively.

Regarding `Cc1ccc(C)c(COc2cc(NC(=O)c3ccc4c(c3)OCO4)ccc2N(C)S(C)(=O)=O)c1`, the growth in experiment [1] is 8.82% (active); in experiment [2] it was 27.5%; in experiment [3] it was -15% (active); in experiment [4] it was 28.7%; in experiment [5], 11.1%; in experiment [6] it was -34.1% (active). The growth is -41.5% (active) in experiment [7] and -10.9% (active) in experiment [8].

Consider `O=C1OC(C(Cl)(Cl)Cl)OC1C(Cl)(Cl)Cl` (configuration not stated), for which the growth in experiment [1] was 122%; in experiment [2], 109%; in experiment [3], 94.7%; in experiment [4], 125%; in experiment [5], 114%; in experiment [6] it was 105%. The figures for the growth in experiment [7] and in experiment [8] were 111% and 101%, respectively.

As to `COc1cc(-c2csc(NC(=O)Nc3cc(C(F)(F)F)cc(C(F)(F)F)c3)n2)cc(OC)c1OC`, the growth in experiment [1] is -8.28% (active); in experiment [2] it was 0.972% (active); in experiment [3] it was 13%; in experiment [4], 26.5%; in experiment [5] it was 2.97% (active); in experiment [6], 0.288% (active). For the same compound, the growth is 22.4% in experiment [7] and 18.7% in experiment [8].

Turning to `COc1cc2ncnc(NC3CCC(O)CC3)c2cc1OC` (configuration not stated), the growth in experiment [1] is 80.3%; in experiment [2] it was 92.1%; in experiment [3], 106%; in experiment [4] it was 101%; in experiment [5], 88.3%; in experiment [6], 91.4%. Moreover, the growth was 106% in experiment [7] and 95.3% in experiment [8].

As for `CC(C1=C(CN(C(=O)Cc2cn(-c3ccccc3)nc2-c2ccc(Cl)cc2)C(C)C)Cc2ccccc21)c1ccccn1` (configuration not stated), the growth in experiment [1] was 40.6%; in experiment [2] it was 88%; in experiment [3] it was 70.1%; in experiment [4], 75.8%; in experiment [5], 41.2%; in experiment [6], 31.9%. The growth is 68% in experiment [7] and 54.8% in experiment [8].

As to `COc1ccc(Cc2cnc(N)nc2N)cc1OC`, the growth in experiment [1] was 101%; in experiment [2] it was 106%; in experiment [3], 107%; in experiment [4], 98.7%; in experiment [5], 100%; in experiment [6], 99.8%. Further, the figures for the growth in experiment [7] and in experiment [8] were 105% and 110%, respectively.

For the compound `COc1ccc(N=Nc2cc(OC)c(OC)c(OC)c2)cc1`, the growth in experiment [1] is 58.8%; in experiment [2], 89.7%; in experiment [3], 67.6%; in experiment [4], 79.8%; in experiment [5] it was 63.6%; in experiment [6], 80.5%. The results for the growth in experiment [7] and in experiment [8] were 81.4% and 81.7%, respectively.

As for `CCC(C)[C@H](NC(C)=O)C(=O)N[C@@H](CCCNC(=N)N)C(=O)N[C@@H](CCCCN)C(=O)N[C@@H](CC1CCC(O)CC1)C(=O)NC(C(=O)N[C@@H](CCSC)C(=O)N[C@@H](CCCNC(=N)N)C(=O)N[C@@]1(C)CCC/C=C\CCC[C@@](C)(C(=O)NC(C(=O)N[C@@H](CCC(=O)O)C(=O)N[C@@H](CC(C)C)C(=O)N[C@H](C(=O)N[C@@H](CCC(=O)O)C(N)=O)C(C)C)[C@@H](C)O)NC(=O)[C@H](CCC(N)=O)NC(=O)[C@H](CC(C)C)NC(=O)[C@H](CC(C)C)NC1=O)[C@@H](C)O` (some centres not stated), the growth in experiment [1] is 78.9%; in experiment [2], 117%; in experiment [3] it was 105%; in experiment [4], 90.4%; in experiment [5] it was 102%; in experiment [6] it was 89.1%. The growth in experiment [7] was 103%; in experiment [8], 96.9%.
